Assay [1] is described as follows: AP1 Signaling Pathway (AID 357; active means well fitted curve in either direction with a large enough effect, not every such curve was filed as active;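 further: ME-180 reporter cells stimulated with EGF at its EC50 level; on the % scale 0 is the no-effect control and ±100 the full control effect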). Put shortly:
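AP-1-bla ME-180 cells, Opti-MEM + 0.5% dialyzed FBS, plated overnight 37 °C. Cpd titration + EC50 EGF, 5 h 37 °C. CCF4 2.5 h RT; ex 405, em 460/530 ratio → %activity, AC50.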

In assay [2] the target is Cytochrome P450 1A2 (Homo sapiens) (UniProt P05177). Kind of assay: p450-cyp1a2 (AID 410; calls by dose curve;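 further: -100% = full effect of reference inhibitor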). The gist of the method:
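Luminescent readout of luciferin formed from Luciferin-ME by human CYP1A2; data normalized against complete inhibition by 57 uM furafylline. Enzyme 20nM, substrate 100uM at Km, 100mM KPO4 buffer, 60 min reaction at room temperature.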

The nature of assay [3]: NFAT Signaling Pathway (AID 444; active means well fitted curve in either direction with a large enough effect, not every such curve was filed as active;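 further: carbachol stimulus at about its EC50 of 1 µM final; on the % scale 0 is the no-effect control and ±100 the full control effect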). Particulars: Jurkat NFAT-bla M1, carbachol, beta-lactamase ratio, 5 h; at 17.2 µM (top of the series) unless noted. The gist of the method:
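Read-out: CCF4 FRET ratio (460 nm/530 nm) after 1 h RT dye loading, used for %activity and AC50 from titration series. Cells: Jurkat NFAT-β-lactamase/M1 line, treated with compound plus 1 uM carbachol for 5 h, 37 °C.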

Assay [4] is described as follows: Stat Signaling Pathway (AID 446; active means well fitted curve in either direction with a large enough effect, not every such curve was filed as active;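 further: ME-180 cervical cancer cells given 40 pM IL-6 alongside compound; SIE-controlled beta-lactamase reporter measured as 460/530 nm FRET emission ratio; on the % scale 0 is the no-effect control and ±100 the full control effect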). Put shortly: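 Screening format detects activators and inhibitors alike: ME-180 SIE-bla cells stimulated at 40 pM IL-6 for 5 hrs with compound, then dual-emission beta-lactamase read at 405 nm excitation.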
The target in assay [5] is Glucocorticoid receptor (Homo sapiens) (UniProt P04150). Description: GR-GFP Redistribution (AID 450;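 active means compounds whose dose series gives a full or clear partial fitted curve of increased nuclear translocation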; further: potency means the concentration at half of the fitted maximal effect). The following applies: U2OS GR-GFP nuclear translocation, laser cytometry, 2 h.
Glucocorticoid receptor (Homo sapiens), sequence (P04150 whole entry, looked up, the tested form may be a part): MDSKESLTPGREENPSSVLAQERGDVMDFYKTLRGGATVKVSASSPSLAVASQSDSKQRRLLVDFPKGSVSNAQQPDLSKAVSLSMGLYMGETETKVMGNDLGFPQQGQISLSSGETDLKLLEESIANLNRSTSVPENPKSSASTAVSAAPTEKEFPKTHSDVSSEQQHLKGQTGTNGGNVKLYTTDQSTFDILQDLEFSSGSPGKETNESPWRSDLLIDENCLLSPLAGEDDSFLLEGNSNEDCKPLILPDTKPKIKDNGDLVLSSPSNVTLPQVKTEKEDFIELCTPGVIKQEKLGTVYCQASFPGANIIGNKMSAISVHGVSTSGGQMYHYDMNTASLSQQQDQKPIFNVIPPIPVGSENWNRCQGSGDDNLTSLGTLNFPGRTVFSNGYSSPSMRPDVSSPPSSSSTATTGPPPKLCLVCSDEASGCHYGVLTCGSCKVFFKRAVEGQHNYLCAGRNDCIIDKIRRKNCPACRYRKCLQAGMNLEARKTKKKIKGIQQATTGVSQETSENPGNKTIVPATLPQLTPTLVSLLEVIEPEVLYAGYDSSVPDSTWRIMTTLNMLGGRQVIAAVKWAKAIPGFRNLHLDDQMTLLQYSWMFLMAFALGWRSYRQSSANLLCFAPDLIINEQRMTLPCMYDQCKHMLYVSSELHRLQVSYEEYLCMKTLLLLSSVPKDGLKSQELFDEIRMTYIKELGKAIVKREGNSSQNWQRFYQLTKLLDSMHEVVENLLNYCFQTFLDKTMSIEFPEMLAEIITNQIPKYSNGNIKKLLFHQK
Assay [6] addresses Mitogen-activated protein kinase 10 (Mus musculus) (UniProt Q61831). Kind of assay: JNK3 AlphaScreen Assay (AID 530; active means well fitted curve in either direction with a large enough effect, not every such curve was filed as active;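 further: kinase came from lysate of stimulated human HepG2 cells; signal reports phosphorylation of biotinylated GST-cJun 1-79 at Ser73 with 10 µM ATP; on the % scale 0 is the no-effect control and ±100 the full control effect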). Put shortly:
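Compound titrations were preincubated 15 minutes at room temperature with substrate, antibody and pre-activated JNK3-containing HepG2 lysate. Reactions were started with 10 uM ATP and stopped with EDTA-containing bead buffer for AlphaScreen detection.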

Assay [7] deals with 3',5'-cyclic-AMP phosphodiesterase 4B (Homo sapiens) (UniProt Q07343). Description: qHTS Assay for Inhibitors of PDE-IV (AID 607; active means well fitted activation curve with a large enough effect in the main read-out, with a control signal flat, not every such curve was filed as active; further: % of control where 0% means no effect). Put shortly: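 The readout is membrane depolarisation from a cAMP-sensing CNG channel, detected with a potential dye at ex 535/em 590. Cells were HEK293-derived (endogenous PDE-IV) at 1000 cells/well, titrated up to 22.9 uM final.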
3',5'-cyclic-AMP phosphodiesterase 4B (Homo sapiens), sequence (Q07343 whole entry, looked up): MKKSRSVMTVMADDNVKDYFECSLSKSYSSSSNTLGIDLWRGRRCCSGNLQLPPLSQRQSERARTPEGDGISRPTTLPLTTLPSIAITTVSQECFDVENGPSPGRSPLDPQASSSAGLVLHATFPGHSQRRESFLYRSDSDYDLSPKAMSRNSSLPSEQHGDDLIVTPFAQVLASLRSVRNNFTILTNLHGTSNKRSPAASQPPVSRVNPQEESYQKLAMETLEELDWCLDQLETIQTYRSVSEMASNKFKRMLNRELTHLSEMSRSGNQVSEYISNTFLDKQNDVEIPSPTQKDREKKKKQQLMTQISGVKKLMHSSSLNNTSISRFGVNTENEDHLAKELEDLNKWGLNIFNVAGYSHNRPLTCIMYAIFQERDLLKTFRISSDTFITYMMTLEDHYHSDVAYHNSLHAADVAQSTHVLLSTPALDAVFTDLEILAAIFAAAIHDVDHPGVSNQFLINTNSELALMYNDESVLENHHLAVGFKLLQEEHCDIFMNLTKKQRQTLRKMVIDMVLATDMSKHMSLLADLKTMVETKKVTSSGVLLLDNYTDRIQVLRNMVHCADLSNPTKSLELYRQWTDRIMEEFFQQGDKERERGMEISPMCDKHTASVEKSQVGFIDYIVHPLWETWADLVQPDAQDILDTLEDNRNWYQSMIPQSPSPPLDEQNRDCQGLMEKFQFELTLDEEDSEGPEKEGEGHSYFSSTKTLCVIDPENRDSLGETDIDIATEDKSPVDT
A short description of assay [8]: qHTS Assay for Lipid Storage Modulators (AID 1519; calls by dose curve). Particulars: Drosophila S3 cells, BODIPY lipid droplet/cell ratio, laser cytometry, cells loaded with oleic acid; for activity change, negative = inhibition: at 25.7 µM (top of the series). Put shortly: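 Cells seeded at 5,000 per well were treated with compounds over a concentration series and loaded with oleic acid (400 uM, as added). Lipid droplet fluorescence (488 nm excitation, 500-530 nm channel) was read by laser-scanning cytometry and normalized to 20 uM Triacsin C.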

Assay [9] concerns the target ATP-dependent 6-phosphofructokinase (Trypanosoma brucei brucei) (UniProt O15648). Kind of assay: qHTS Assay to Find Inhibitors of T. brucei phosphofructokinase: hit validation (AID 492961). The gist of the method: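 In this biochemical qHTS validation, titrated compounds were tested against 1.25 nM PFK with 0.1 mM ATP and 0.5 mM F6P. Percent activity came from controls lacking or containing enzyme.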

For assay [10], the target named is Ubiquitin carboxyl-terminal hydrolase 1 (Homo sapiens) (UniProt O94782). Description: Inhibitors of USP1/UAF1: Pilot qHTS (AID 504865).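 Further: rhodamine fluorescence freed from ubiquitin-rhodamine substrate followed over time; top concentration of the series differs between compounds; on the % scale 0 is the no-effect control and ±100 the full control effect; nearly all actives have a fitted effect of over 35% in size.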 The gist of the method:
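Enzyme-free wells gave the negative control, while test wells held 1nM USP1/UAF1 preincubated with compound for 15 min at room temperature. Ub-Rho at 150nM final started the reaction, and fluorescence at 480/540 nm was recorded kinetically.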

Assay [11] concerns the target Luciferin 4-monooxygenase (Photinus pyralis) (UniProt P08659). Kind of assay: Biochemical firefly luciferase enzyme assay for NPC (AID 624030).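 Further: purified P. pyralis luciferase at 10 nM with luciferin and ATP substrate; 0% = DMSO and -100% = full luciferase inhibition by PTC124 control; nearly all actives have a fitted effect of over 70% in size.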 The gist of the method: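 Direct inhibition of firefly luciferase enzyme (10 nM final, 50 mM Tris Acetate) assessed by luminescence within 5 minutes. Percent activity scaled between DMSO and PTC124 positive control, with concentration-effect curves classified by fit quality and response.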

The nature of assay [12]: qHTS profiling for inhibitors of Plasmodium falciparum proliferation (AID 504749).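 Further: 0% = DMSO vehicle and full inhibition = artemisinin control; nearly all actives have a fitted effect of over 60% in size.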 Particulars: P. falciparum in erythrocytes, SYBR Green DNA, 72 h, at 12.8 µM (top of the series). Put shortly:
(§1)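 Infected RBCs, 0.3% parasitemia/2.5% Hct final; cpd 72 h, 37 C, 5% CO2; lysis buffer with saponin/triton/SYBR Green I, o/n RT dark; FI 485/535; norm. to artemisinin (0.29 uM) and DMSO.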

A further assay relates to 3D7. The assay is described as above. Particulars: P. falciparum in erythrocytes, SYBR Green DNA, 72 h; series mostly up to 12.8 µM. The gist of the method: as §1
The next assay has as its system C2A. The assay is described as above. The following applies: P. falciparum in erythrocytes, SYBR Green DNA, 72 h; series mostly up to 12.8 µM. The gist of the method:
as §1

The subject of another assay is CP217. Described as above. The following applies: P. falciparum in erythrocytes, SYBR Green DNA, 72 h; series mostly up to 12.8 µM. Put shortly: as §1
The next assay relates to CP250. The assay is described as above. The following applies: P. falciparum in erythrocytes, SYBR Green DNA, 72 h; series mostly up to 12.8 µM. Put shortly: as §1
In the next assay the test system is FAB9. The description is as above. The following applies: P. falciparum in erythrocytes, SYBR Green DNA, 72 h; series mostly up to 12.8 µM. The gist of the method:
as §1

The next assay concerns JCK. The description is as above. Particulars: P. falciparum in erythrocytes, SYBR Green DNA, 72 h; series mostly up to 12.8 µM. The gist of the method:
as §1

The next assay relates to PC49. Described as above. The following applies: P. falciparum in erythrocytes, SYBR Green DNA, 72 h; series mostly up to 12.8 µM. Put shortly: as §1
Assay [13] concerns the target Glucocorticoid receptor (Homo sapiens) (UniProt P04150). Kind of assay: GR-EFC Redistribution (AID 451; calls by dose curve; further: potency means the concentration at half of the fitted maximal effect). The following applies: CHO-K1 GR-EFC translocation, beta-gal luminescence, 2 h. Put shortly: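 Translocation of GR-ED fusion to nuclear EA restores b-gal, read by luminescence after 1 h room-temperature detection. Engineered CHO-K1 biosensor cells, 1,000/well, exposed 2 h at 37 C to titrations up to 46 uM final.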

[14] abbreviates: measured here: cell count channel max response.
Setting [15] is: measured here: lipid channel max response.

The structures appear in SMILES notation. Results filed as inconclusive are left out. Activity calls are given as the source filed them. Unless noted, the call rests on the fitted dose curve; in most records, active means well fitted curve in the direction sought with a large enough effect; inconclusive means small, poorly fitted or top-dose-only effect, or another doubt; inactive means no such curve, though single readings can be large; an effect the other way counts as inactive or inconclusive.

Ubiquitin carboxyl-terminal hydrolase 1 (Homo sapiens), sequence (O94782 whole entry, looked up): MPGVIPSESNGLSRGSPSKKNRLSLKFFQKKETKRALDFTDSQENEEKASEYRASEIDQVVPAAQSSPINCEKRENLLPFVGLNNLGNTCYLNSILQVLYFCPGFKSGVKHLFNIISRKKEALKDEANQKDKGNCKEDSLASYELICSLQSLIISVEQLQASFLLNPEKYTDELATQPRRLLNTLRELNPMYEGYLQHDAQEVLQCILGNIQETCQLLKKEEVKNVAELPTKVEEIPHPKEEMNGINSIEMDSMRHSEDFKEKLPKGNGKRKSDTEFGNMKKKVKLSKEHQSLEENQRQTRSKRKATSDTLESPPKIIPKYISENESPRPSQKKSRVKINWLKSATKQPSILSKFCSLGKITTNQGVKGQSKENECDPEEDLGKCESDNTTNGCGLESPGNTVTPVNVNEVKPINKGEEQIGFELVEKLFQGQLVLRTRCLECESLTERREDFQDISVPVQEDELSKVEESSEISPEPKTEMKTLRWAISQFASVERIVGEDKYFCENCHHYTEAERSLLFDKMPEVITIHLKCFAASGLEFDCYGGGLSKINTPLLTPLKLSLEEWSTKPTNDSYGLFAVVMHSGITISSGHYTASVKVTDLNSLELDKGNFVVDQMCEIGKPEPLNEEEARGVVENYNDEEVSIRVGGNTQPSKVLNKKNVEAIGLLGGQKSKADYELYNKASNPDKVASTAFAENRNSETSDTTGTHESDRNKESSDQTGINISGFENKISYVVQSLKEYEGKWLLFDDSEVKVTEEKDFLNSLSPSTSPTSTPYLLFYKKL
Cytochrome P450 1A2 (Homo sapiens), sequence (P05177 whole entry, looked up): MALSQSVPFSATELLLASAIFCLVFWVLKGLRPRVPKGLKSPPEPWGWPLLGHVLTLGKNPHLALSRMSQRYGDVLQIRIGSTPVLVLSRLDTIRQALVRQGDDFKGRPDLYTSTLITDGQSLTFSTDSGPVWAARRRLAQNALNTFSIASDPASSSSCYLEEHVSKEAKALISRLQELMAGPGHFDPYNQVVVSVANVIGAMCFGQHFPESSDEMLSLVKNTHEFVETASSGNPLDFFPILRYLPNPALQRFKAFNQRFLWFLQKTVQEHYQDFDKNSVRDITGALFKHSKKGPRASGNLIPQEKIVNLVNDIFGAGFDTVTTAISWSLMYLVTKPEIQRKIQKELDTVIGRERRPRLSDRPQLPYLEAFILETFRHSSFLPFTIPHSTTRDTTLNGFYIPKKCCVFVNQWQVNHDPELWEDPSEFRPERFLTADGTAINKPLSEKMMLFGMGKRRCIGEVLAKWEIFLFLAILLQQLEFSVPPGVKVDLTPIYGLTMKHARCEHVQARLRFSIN
Luciferin 4-monooxygenase (Photinus pyralis), sequence (P08659 whole entry, looked up): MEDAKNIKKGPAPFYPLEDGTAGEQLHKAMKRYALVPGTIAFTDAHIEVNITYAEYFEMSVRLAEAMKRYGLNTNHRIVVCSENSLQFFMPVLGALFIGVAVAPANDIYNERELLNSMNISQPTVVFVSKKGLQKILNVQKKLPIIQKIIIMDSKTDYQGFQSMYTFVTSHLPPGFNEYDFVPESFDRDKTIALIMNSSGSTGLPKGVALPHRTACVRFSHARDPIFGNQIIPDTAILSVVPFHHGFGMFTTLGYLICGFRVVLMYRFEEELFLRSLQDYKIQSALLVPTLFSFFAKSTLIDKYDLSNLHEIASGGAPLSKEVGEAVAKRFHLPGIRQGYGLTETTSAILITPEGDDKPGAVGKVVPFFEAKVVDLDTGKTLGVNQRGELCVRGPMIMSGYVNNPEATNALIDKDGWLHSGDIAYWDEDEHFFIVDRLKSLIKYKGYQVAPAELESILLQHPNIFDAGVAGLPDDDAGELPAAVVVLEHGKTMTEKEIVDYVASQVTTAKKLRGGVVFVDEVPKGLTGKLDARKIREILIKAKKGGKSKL
ATP-dependent 6-phosphofructokinase (Trypanosoma brucei brucei), sequence (O15648 whole entry, looked up): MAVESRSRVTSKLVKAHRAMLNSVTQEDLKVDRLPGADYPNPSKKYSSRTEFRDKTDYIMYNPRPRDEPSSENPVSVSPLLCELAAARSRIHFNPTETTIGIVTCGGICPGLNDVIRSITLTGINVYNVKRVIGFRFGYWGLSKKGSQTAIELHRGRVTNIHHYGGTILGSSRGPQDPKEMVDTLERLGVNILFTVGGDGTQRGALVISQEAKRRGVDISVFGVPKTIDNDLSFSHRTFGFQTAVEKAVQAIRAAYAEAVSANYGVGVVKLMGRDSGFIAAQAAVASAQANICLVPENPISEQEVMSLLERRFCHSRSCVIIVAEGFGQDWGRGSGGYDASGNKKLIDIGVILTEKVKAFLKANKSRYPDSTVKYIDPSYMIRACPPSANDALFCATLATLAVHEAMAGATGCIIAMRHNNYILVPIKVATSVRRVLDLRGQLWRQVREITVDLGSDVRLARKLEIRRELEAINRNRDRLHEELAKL

For the compound `C[C@H](Oc1ccccc1)C(=O)N[C@@H]1C(=O)N2[C@@H]1SC(C)(C)[C@@H]2C(=O)O`, the compound was called inactive in assay [1], in [4], in assay [7] and in assay [9]. The Potency entry (in assay [2]; in assay [6]; in assay [10]; in assay [11]; in the assay on 3D7; with C2A) was “inactive” in each case. Also, the Potency result in the assay on CP217, in the assay with CP250, in the assay on FAB9, in the assay on JCK and with PC49 was “inactive” each time. Moreover, the activity change, negative = inhibition in [3] is -0.496% (inactive); in assay [8] it was -0.821% (inactive). The Potency in assay [5] was > 20.6 µM (inactive). The results for the max response in assay [8] (setting [14]) and in [8] (setting [15]) were -5.3% and -3.26%, respectively. The activity, negative = inhibition in assay [12] (parasite line A) is 9.22% (inactive); in assay [12] (parasite line B), 2.55% (inactive).

For `Cc1ccccc1N1C(=O)c2cc(S(N)(=O)=O)c(Cl)cc2N[C@H]1C`, the compound was called inactive in assay [1], in [4] and in assay [7]. Moreover, the Potency entry in assay [2], in [6] and in [10] was “inactive” in each case. In addition, the activity change, negative = inhibition in [3] was 1.02% (inactive); in assay [8] it was 0.988% (inactive). In addition, the Potency in [5] is > 20.6 µM (inactive). Further, the max response in [8] (setting [14]) is -3.14%; in assay [8] (setting [15]), -3.66%.

In the case of `C=CCSC[C@@H]1Nc2cc(Cl)c(S(N)(=O)=O)cc2S(=O)(=O)N1`, the outcome in [1], in [4] and in assay [7] was inactive. Also, the Potency result in assay [2], in assay [6] and in [10] was “inactive” in each case. Further, the activity change, negative = inhibition is -2.73% (inactive) in assay [3] and -0.966% (inactive) in assay [8]. Also, the Potency in assay [5] is > 20.6 µM (inactive). Besides, the max response in assay [8] (setting [14]) was -24.3%; in assay [8] (setting [15]), -22.1%.

As to `COc1ccc2c3c([nH]c2c1)[C@@H]1C[C@@H]2[C@@H](C[C@H](O)[C@H](OC)[C@H]2C(=O)O)CN1CC3`, the result in assay [1], in [4] and in [7] was inactive. Further, the Potency result in [2] and in assay [10] was “inactive” in each case. Further, the activity change, negative = inhibition in [3] is -14.4% (inactive); in assay [8], -2.35% (inactive). Moreover, the Potency in [5] and in assay [13] was > 20.6 µM (inactive) in each case. For the same compound, the max response was -18.6% in [8] (setting [14]) and -20% in assay [8] (setting [15]).

`CN(C)c1ccc(O)c2c1C[C@H]1C[C@H]3[C@@H](N(C)C)C(=O)C(C(N)=O)=C(O)[C@]3(O)C(=O)C1=C2O`: the result in [1], in [4] and in assay [7] was inactive. Also, the Potency entry in assay [2] and in assay [6] was “inactive” in each case. Further, the activity change, negative = inhibition in assay [3] was 12.2% (inactive); in [8] it was -0.929% (inactive). The Potency in assay [5] and in assay [13] was > 20.6 µM (inactive) in each case. Further, the results for the max response in [8] (setting [14]) and in assay [8] (setting [15]) were 2.32% and 0.719%, respectively.

In the case of `NC(=O)N[C@H]1NC(=O)NC1=O`, the compound was called inactive in assay [1], in assay [4], in [7] and in assay [9]. Further, the Potency result (in [2]; in assay [11]; with C2A; in the assay with CP217; in the assay with CP250; in the assay on FAB9) was “inactive” throughout. For the same compound, the Potency entry in the assay with JCK and with PC49 was “inactive” in each case. For the same compound, the activity change, negative = inhibition in assay [3] is -6.77% (inactive); in assay [8] it was -0.627% (inactive). The Potency in assay [13] was > 20.6 µM (inactive). Besides, the max response came out at 21.8% in assay [8] (setting [14]) and 17.1% in [8] (setting [15]). Further, the activity, negative = inhibition is 2.27% (inactive) in assay [12] (parasite line A) and 16.7% (inactive) in [12] (parasite line B).

(Values after PubChem BioAssay (NCATS).)
